Screen size: about 5,500 compounds; about 2,000 (36%) were called active. Another 18% or so got no clear call; they are omitted. No stated cut-off is given here; in the data, active means normalized growth mostly below about 0.91 (no sharp cut-off); inconclusive means no clear call, values can overlap the other calls; inactive means mostly above about 0.92. This is one part of the list.
Test: chemical genetic growth profiling, strain panel (AID 1159580);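 further: tested at 20 µM; growth read once vehicle control cultures reached saturation at 30 °C; 1 = growth at the plate median or of vehicle wells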
Conditions: S. cerevisiae deletion strains, growth OD
[1] = locus YHR030C, strain SLT2, stronger effect = lower value
[2] = locus YHR079C, strain IRE1, stronger effect = lower value
[3] = locus YJL095W, strain BCK1, stronger effect = lower value
[4] = locus YJR066W, strain TOR1, stronger effect = lower value
[5] = locus YLR113W, strain HOG1, stronger effect = lower value
[6] = locus YNL183C, strain NPR1, stronger effect = lower value
[7] = locus YOR231W, strain MKK1, stronger effect = lower value
[8] = locus YPL256C, strain CLN2, stronger effect = lower value
[9] = locus YDL101C, strain DUN1, stronger effect = lower value
[10] = locus YAL013W, strain DEP1, stronger effect = lower value
[11] = locus YBR229C, strain ROT2, stronger effect = lower value
[12] = locus YDL134C, strain PPH21, stronger effect = lower value
[13] = locus YDR150W, strain NUM1, stronger effect = lower value
[14] = locus YEL061C, strain CIN8, stronger effect = lower value
[15] = locus YGR078C, strain PAC10, stronger effect = lower value
[16] = locus YHR087W, strain rtc3, stronger effect = lower value
[17] = locus YJR043C, strain POL32, stronger effect = lower value
[18] = locus YJR075W, strain HOC1, stronger effect = lower value
[19] = locus YLR039C, strain RIC1, stronger effect = lower value
[20] = locus YLR058C, strain SHM2 (second series), stronger effect = lower value
[21] = locus YLR085C, strain ARP6, stronger effect = lower value
[22] = locus YLR262C, strain YPT6, stronger effect = lower value
[23] = locus YML094W, strain GIM5, stronger effect = lower value
[24] = locus YMR219W, strain ESC1, stronger effect = lower value
[25] = locus YNL153C, strain GIM3, stronger effect = lower value
[26] = locus YNL298W, strain CLA4 (second series), stronger effect = lower value
[27] = locus YNL322C, strain KRE1, stronger effect = lower value
[28] = locus YNR030W, strain Alg12, stronger effect = lower value
[29] = locus YOL006C, strain TOP1, stronger effect = lower value
[30] = locus YPL055C, strain LGE1, stronger effect = lower value
[31] = locus YPL241C, strain CIN2, stronger effect = lower value
[32] = locus YPR135W, strain CTF4, stronger effect = lower value

Measured: normalized growth

OC[C@H]1O[C@H](OC[C@H]2O[C@@H](O)[C@H](O)[C@@H](O)[C@@H]2O)[C@H](O)[C@@H](O)[C@H]1O
inactive: [1] 1.05 | [2] 1.03 | [3] 1.05 | [4] 0.982 | [5] 1.01 | [6] 0.997 | [7] 1.04 | [8] 1.06

N#CC(C#N)=C/C=C(/Sc1nc2ccccc2s1)c1ccc(Br)cc1
active: locus YAR019C, strain CDC15, stronger effect = lower value 0.148 | locus YBL105C, strain PKC1, stronger effect = lower value 0.157 | locus YBR135W, strain CKS1, stronger effect = lower value 0.189 | locus YBR136W, strain MEC1, stronger effect = lower value 0.206 | locus YBR160W, strain CDC28, stronger effect = lower value 0.22 | locus YDL017W, strain CDC7, stronger effect = lower value 0.207 | locus YDL028C, strain MPS1, stronger effect = lower value 0.28 | [9] 0.338 | locus YDL108W, strain KIN28, stronger effect = lower value 0.289 | locus YDL132W, strain cdc53, stronger effect = lower value 0.299 | locus YDL214C, strain PRR2, stronger effect = lower value 0.144 | locus YDR052C, strain DBF4, stronger effect = lower value 0.695 | locus YDR054C, strain cdc34, stronger effect = lower value 0.145 | locus YDR226W, strain ADK1, stronger effect = lower value 0.28 | locus YDR477W, strain SNF1, stronger effect = lower value 0.144 | locus YER123W, strain YCK3, stronger effect = lower value 0.217 | locus YER133W, strain GLC7, stronger effect = lower value 0.168 | locus YFL009W, strain cdc4, stronger effect = lower value 0.317 | locus YFL029C, strain CAK1, stronger effect = lower value 0.153 | locus YFR003C, strain YPI1, stronger effect = lower value 0.253 | locus YFR019W, strain FAB1, stronger effect = lower value 0.146 | locus YFR028C, strain CDC14, stronger effect = lower value 0.187 | locus YGR040W, strain KSS1, stronger effect = lower value 0.156 | locus YGR052W, strain FMP48, stronger effect = lower value 0.167 | locus YGR092W, strain DBF2, stronger effect = lower value 0.155 | [1] 0.124 | [2] 0.17 | locus YHR082C, strain KSP1, stronger effect = lower value 0.163 | locus YHR205W, strain SCH9, stronger effect = lower value 0.0272 | locus YIL147C, strain SLN1, stronger effect = lower value 0.215 | [3] 0.116 | locus YJL128C, strain PBS2, stronger effect = lower value 0.391 | locus YJL157C, strain FAR1, stronger effect = lower value 0.118 | locus YJR016C, strain ILV3, stronger effect = lower value 0.176 | locus YJR066W, strain TOR1 (second series), stronger effect = lower value 0.114 | [4] 0.156 | locus YKL048C, strain ELM1, stronger effect = lower value 0.322 | locus YKL067W, strain YNK1, stronger effect = lower value 0.137 | locus YKL101W, strain HSL1, stronger effect = lower value 0.175 | locus YKL193C, strain SDS22, stronger effect = lower value 0.155 | locus YKL203C, strain TOR2, stronger effect = lower value 0.158 | [5] 0.218 | locus YLR133W, strain CKI1, stronger effect = lower value 0.149 | locus YLR403W, strain SFP1, stronger effect = lower value 0.0212 | locus YML070W, strain DAK1, stronger effect = lower value 0.172 | locus YMR001C, strain CDC5, stronger effect = lower value 0.126 | locus YMR205C, strain PFK2 (second series), stronger effect = lower value 0.138 | locus YMR277W, strain FCP1, stronger effect = lower value 0.144 | locus YNL006W, strain LST8, stronger effect = lower value 0.13 | locus YNL020C, strain ARK1, stronger effect = lower value 0.142 | locus YNL161W, strain CBK1, stronger effect = lower value 0.164 | [6] 0.153 | locus YNL207W, strain RIO2, stronger effect = lower value 0.21 | locus YNL222W, strain SSU72, stronger effect = lower value 0.177 | locus YNL307C, strain MCK1 (second series), stronger effect = lower value 0.137 | locus YOL078W, strain AVO1, stronger effect = lower value 0.154 | locus YOL136C, strain PFK27, stronger effect = lower value 0.161 | locus YOR061W, strain CKA2, stronger effect = lower value 0.174 | locus YOR119C, strain RIO1, stronger effect = lower value 0.155 | [7] 0.171 | locus YOR329C, strain SCD5, stronger effect = lower value 0.164 | locus YPL031C, strain PHO85, stronger effect = lower value 0.135 | locus YPL153C, strain RAD53, stronger effect = lower value 0.133 | locus YPL204W, strain HRR25, stronger effect = lower value 0.142 | locus YPL209C, strain IPL1, stronger effect = lower value 0.159 | [8] 0.216 | locus YPR025C, strain CCL1, stronger effect = lower value 0.181 | strain NNK1, stronger effect = lower value 0.304 | strain TSCII, stronger effect = lower value 0.157

CC(C)(O/N=C(/C(=O)N[C@@H]1C(=O)N2C(C(=O)[O-])=C(C[n+]3ccccc3)CSC12)c1csc(N)n1)C(=O)O (some centres undefined)
inactive: [1] 1.02 | [2] 1.02 | [3] 1.01 | [4] 0.95 | [5] 1.05 | [6] 0.962 | [7] 1.02 | [8] 1.03

COc1cc(C2N=C(c3ccc(Cl)cc3)SC(c3ccc(Cl)cc3)=N2)cc(OC)c1OC
inactive: [10] 1 | [11] 1.01 | [9] 1.02 | [12] 1.03 | [13] 1.02 | [14] 0.997 | [15] 1.01 | [1] 0.991 | [16] 1.02 | [17] 1.03 | [18] 0.991 | [19] 1.02 | [20] 1.04 | [21] 1 | [22] 1.03 | [23] 1 | [24] 1 | locus YMR263W, strain SAP30, stronger effect = lower value 0.949 | [25] 1.01 | [26] 1.02 | [27] 1 | [28] 1.03 | [29] 0.891 | [30] 0.974 | [31] 1.01 | [32] 1.09

COc1ccc(-c2c(C)nc3ccc(Cl)cc3c2-c2ccccc2)cc1OC
active: [10] 0.91 | [12] 0.914 | [18] 0.819 | locus YMR307W, strain GAS1, stronger effect = lower value 0.546 | [31] 0.85
inactive: [11] 0.937 | [9] 0.945 | [13] 0.861 | [14] 0.949 | [15] 0.935 | [1] 0.759 | [16] 0.913 | [17] 0.977 | locus YKL190W, strain CNB1, stronger effect = lower value 0.98 | [19] 0.821 | [20] 0.986 | [21] 0.785 | [22] 0.948 | [23] 0.933 | [24] 0.947 | locus YNL128W, strain TEP1, stronger effect = lower value 1.01 | [25] 0.972 | [26] 1 | [27] 0.98 | [28] 0.889 | [29] 0.817 | [30] 0.798 | [32] 0.754

Source: PubChem BioAssay AID1159580 (chemical genetic matrix, 2015)
